Inconclusive results are not listed. Entries that show only a call come without a potency. A number with no mark means an inactive call. Activity calls are given as the source filed them. The call rests on the fitted dose curve; in most records, active means well fitted cell-killing curve with a large enough effect; inconclusive means small, poorly fitted or top-dose-only effect, or effect the other way; inactive means flat fitted curve, though single readings scatter.
Key:
Assay in all cases: Primary qHTS to identify gynecologic anti-cancer compounds using libraries of approved drugs and bioactive compounds (AID 1345084); further: nearly all actives have a fitted effect of over 55% in size
Details in all cases: Gynecologic cancer cell panel viability, ATPlite luminescence, 48 h; series mostly up to 57.5 µM
[1] = test system: JEG-3
Procedure, shortened: (§1)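 48 h compound exposure at 37 C, 5% CO2; five-point qHTS. ATPlite luminescence readout of cell ATP.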

[2] = test system: OV90
Procedure, shortened: as §1

[3] = test system: PA-1
Procedure, shortened: as §1

[4] = test system: SKOV3
Procedure, shortened: as §1

[5] = test system: Tov-21-G
Procedure, shortened: as §1

[6] = test system: Tov112D
Procedure, shortened: as §1
Potency means the concentration at half of the fitted maximal effect.

| SMILES | Potency [1] | Potency [2] | Potency [3] | Potency [4] | Potency [5] | Potency [6] | activity change, negative = cytotoxicity [1] | activity change, negative = cytotoxicity [2] | activity change, negative = cytotoxicity [3] | activity change, negative = cytotoxicity [4] | activity change, negative = cytotoxicity [5] | activity change, negative = cytotoxicity [6] |
| --- | --- | --- | --- | --- | --- | --- | --- | --- | --- | --- | --- | --- |
| COC(=O)CC[C@@H](C)[C@H]1CC[C@H]2[C@@H]3CC(=O)[C@H]4C[C@H](OC(C)=O)CC[C@]4(C)[C@H]3CC[C@]12C | inactive | inactive | inactive | inactive | inactive | inactive | – | – | – | – | – | – |
| COc1ccc(C[C@H](N)C(=O)N[C@H]2[C@@H](O)[C@H](n3cnc4c(N(C)C)ncnc43)O[C@@H]2CO)cc1 | 3.98 µM (active) | 3.16 µM (active) | 0.708 µM (active) | 3.55 µM (active) | 3.98 µM (active) | 2 µM (active) | – | – | – | – | – | – |
| CC(=O)O[C@@H]1[C@H](O[C@@H]2O[C@H](CO)[C@@H](O)[C@H](O)[C@H]2O)[C@@H](O[C@@H]2O[C@@H](C)[C@H](O)[C@@H](O[C@@H]3O[C@H](CO)[C@@H](O)[C@H](O)[C@H]3O)[C@H]2O)[C@H](OC(=O)C23CCC4(C)C(=CCC5C6(C)CC(O)C(O[C@@H]7O[C@H](C(=O)O)[C@@H](O)[C@H](O)[C@H]7O)C(C)(C(=O)O)C6CCC54C)C2CC(C)(C)CC3O)O[C@@H]1C (stereo partly drawn) | – | – | – | – | – | – | 1.97% [at 6.55 µM] | 8.45% [at 6.55 µM] | 25.5% [at 6.55 µM] | 2.37% [at 6.55 µM] | 4.93% [at 6.55 µM] | 4.44% [at 6.55 µM] |
| CN1C(=O)c2ccccc2-n2c(nc3ccccc3c2=O)/C1=C/c1ccccc1 | inactive | inactive | inactive | inactive | inactive | inactive | – | – | – | – | – | – |
| COc1cc(COC2OC(CO)C(O)C(O)C2O)cc(OC)c1O (stereo not drawn) | inactive | inactive | inactive | inactive | inactive | inactive | – | – | – | – | – | – |
| COC(=O)[C@H](CC1C=NC=N1)NCC12CC3CC(CC(C3)C1)C2 (stereo partly drawn) | inactive | inactive | inactive | inactive | inactive | inactive | – | – | – | – | – | – |
| COc1cc(CCc2ccccc2)c(C(=O)O)c2c1CC(C(C)(C)O)O2 (stereo not drawn) | inactive | inactive | inactive | inactive | inactive | inactive | – | – | – | – | – | – |
| CNC(=O)COC(=O)NCCC1CCN(c2cccc(C)n2)CC1 | inactive | inactive | inactive | inactive | inactive | inactive | – | – | – | – | – | – |
| CC(CCC1(O)OC2CC3C4CCC5CC(O[C@@H]6O[C@H](CO)[C@@H](O)[C@H](O)[C@H]6O[C@@H]6OC[C@@H](O)[C@H](O)[C@H]6O)C(O)CC5(C)C4CCC3(C)C2C1C)CO[C@@H]1O[C@H](CO)[C@@H](O)[C@H](O)[C@H]1O (stereo partly drawn) | – | – | – | – | – | – | 4.38% [at 11.6 µM] | -1.54% [at 11.6 µM] | 17.2% [at 11.6 µM] | 0% [at 11.6 µM] | 0.148% [at 11.6 µM] | 1.16% [at 11.6 µM] |
| O=C(CCCCc1ccc2ccccc2c1)C(F)(F)F | inactive | inactive | inactive | inactive | inactive | inactive | – | – | – | – | – | – |
| COc1ccc([C@H]2Cc3cccc(O)c3C(=O)O2)cc1 | inactive | inactive | inactive | inactive | inactive | inactive | – | – | – | – | – | – |
| O=C(/C=C/c1ccccc1)OCC1=CC[C@@H]2C(C(=O)O)=CO[C@@H](O[C@@H]3O[C@H](CO)[C@@H](O)[C@H](O)[C@H]3O)[C@H]12 | inactive | inactive | inactive | inactive | inactive | inactive | – | – | – | – | – | – |
| O=C(O)CCc1cc2ccoc2cc1O[C@@H]1O[C@H](CO[C@@H]2OC[C@](O)(CO)[C@H]2O)[C@@H](O)[C@H](O)[C@H]1O | inactive | inactive | inactive | inactive | inactive | inactive | – | – | – | – | – | – |
| COc1cc(C2c3cc(O)c(OC)cc3CC(CO)C2CO)ccc1O (stereo not drawn) | inactive | inactive | inactive | inactive | inactive | inactive | – | – | – | – | – | – |
| C[C@@H]1O[C@@H](O[C@H]2[C@H](O[C@H]3[C@H](O[C@H]4CC[C@@]5(C=O)C(CC[C@]6(C)C5CC=C5C7CC(C)(C)C[C@@H](O)[C@]7(C)CC[C@]56C)C4(C)C)O[C@H](C(=O)O)[C@@H](O)[C@@H]3O)OC[C@@H](O)[C@@H]2O)[C@H](O)[C@H](O)[C@H]1O (stereo partly drawn) | – | – | – | – | – | – | 9.31% [at 11.6 µM] | 6.53% [at 11.6 µM] | 13.9% [at 11.6 µM] | 13.5% [at 11.6 µM] | 8.97% [at 11.6 µM] | 15.2% [at 11.6 µM] |
| CN1C(=O)c2ccccc2NC(=O)[C@]12O[C@@H]2c1cccc(O)c1 | inactive | inactive | inactive | inactive | inactive | inactive | – | – | – | – | – | – |
| Cc1ncc([N+](=O)[O-])n1CC(O)CN1CCOCC1 (stereo not drawn) | inactive | inactive | inactive | inactive | inactive | inactive | – | – | – | – | – | – |
| C[C@@H]1O[C@@H](O[C@H]2[C@H](O[C@H]3CO[C@@H](O[C@H]4CC[C@@]5(C)C(CC[C@]6(C)C5CC[C@]57OC[C@@]8(CC[C@](C)(CO)CC85)[C@H](O)C[C@]76C)C4(C)C)[C@H](O[C@@H]4O[C@H](CO)[C@@H](O)[C@H](O)[C@H]4O)[C@H]3O)O[C@H](CO)[C@@H](O)[C@@H]2O)[C@H](O)[C@H](O)[C@H]1O (stereo partly drawn) | – | – | – | – | – | – | -0.317% [at 11.6 µM] | 0.0764% [at 11.6 µM] | 4.72% [at 11.6 µM] | 20.5% [at 11.6 µM] | -1.65% [at 11.6 µM] | -8.07% [at 11.6 µM] |
| CC(C)CNC(=O)/C=C/CCCCc1ccc2c(c1)OCO2 | inactive | inactive | inactive | inactive | inactive | inactive | – | – | – | – | – | – |

| SMILES | Potency [1] | Potency [2] | Potency [3] | Potency [4] | Potency [5] | Potency [6] | activity change, negative = cytotoxicity [1] | activity change, negative = cytotoxicity [2] | activity change, negative = cytotoxicity [3] | activity change, negative = cytotoxicity [4] | activity change, negative = cytotoxicity [5] | activity change, negative = cytotoxicity [6] |
| --- | --- | --- | --- | --- | --- | --- | --- | --- | --- | --- | --- | --- |
| CC/C=C\C[C@H]1C(=O)C=C[C@@H]1CCCCCCCC(=O)O | inactive | inactive | inactive | inactive | inactive | inactive | – | – | – | – | – | – |
| CC1CCC2(C)C(CC(O)C(O)C23CO3)C1(C)CCC1=CC(=O)OC1O (stereo not drawn) | inactive | inactive | inactive | inactive | inactive | inactive | – | – | – | – | – | – |
| O=C1NCc2nc3ccccc3c(=O)n2C1Cc1c[nH]c2ccccc12 (stereo not drawn) | inactive | inactive | inactive | inactive | inactive | inactive | – | – | – | – | – | – |
| C/C=C/C=C/C(CC(=O)O)Nc1ccc(C=O)cc1 (stereo not drawn) | inactive | inactive | inactive | inactive | inactive | inactive | – | – | – | – | – | – |
| CC(=O)O[C@H]1[C@H](C)[C@@H](O)[C@H]2[C@@H]1C=C(C(=O)O)[C@H]1C[C@@H]3[C@H]([C@H]21)[C@H]1C(=O)O[C@@H]2CC[C@@]3(C)O[C@]1(O)[C@@H]2C | inactive | inactive | inactive | inactive | inactive | inactive | – | – | – | – | – | – |
| COc1c2c(c(C)c3c1C(=O)OC3)OC1(C)CC(O)C3(O)C(C)(C)OC(=O)CCC3(C)C1C2 (stereo not drawn) | inactive | inactive | inactive | inactive | inactive | inactive | – | – | – | – | – | – |
| CC1(C)CCCC2(C)C1C(O)C=C(CO)C2(O)C(=O)O (stereo not drawn) | inactive | inactive | inactive | inactive | inactive | inactive | – | – | – | – | – | – |
| O=C(O)c1cc(O[C@@H]2O[C@H](CO[C@@H]3OC[C@@H](O)[C@H](O)[C@H]3O)[C@@H](O)[C@H](O)[C@H]2O)c2ccccc2c1O | inactive | inactive | inactive | inactive | inactive | inactive | – | – | – | – | – | – |
| c1nc(NC2CCCCCC2)c2cc(CNC[C@H]3CCCO3)sc2n1 | inactive | inactive | inactive | inactive | inactive | inactive | – | – | – | – | – | – |
| C=C(C)[C@H]1C[C@@H](O)C(=C)CC[C@@H](O)C(=C)[C@@H](O)C1 | inactive | inactive | inactive | inactive | inactive | inactive | – | – | – | – | – | – |
| Oc1ccc([C@H]2COc3cc(O)ccc3C2)cc1 | inactive | inactive | inactive | inactive | inactive | inactive | – | – | – | – | – | – |
| CC1=CC(=O)CC(C)(CO[C@@H]2O[C@H](CO)[C@@H](O)[C@H](O)[C@H]2O)C1(O)/C=C/C(C)=C/C(=O)O (stereo partly drawn) | inactive | inactive | inactive | inactive | inactive | inactive | – | – | – | – | – | – |
| COc1cc(C2Oc3c(O)cc(CCCO)cc3C2CO)ccc1O[C@H]1O[C@H](C)[C@@H](O)[C@H](O)[C@@H]1O (stereo partly drawn) | inactive | inactive | inactive | inactive | inactive | inactive | – | – | – | – | – | – |
| CCNC(=O)CCC/C=C\C[C@@H]1[C@@H](/C=C/C(O)CCc2ccccc2)[C@@H](O)C[C@@H]1O (stereo partly drawn) | inactive | inactive | inactive | inactive | inactive | inactive | – | – | – | – | – | – |
| OC1COC(OCC2OC(OCCc3ccccc3)C(O)C(O)C2O)C(O)C1O (stereo not drawn) | inactive | inactive | inactive | inactive | inactive | inactive | – | – | – | – | – | – |
| C/C(=C\CCC(C)(O)c1ccc(C)cc1)C(=O)O (stereo not drawn) | inactive | inactive | inactive | inactive | inactive | inactive | – | – | – | – | – | – |
| CCOC(=O)[C@H](CCc1ccccc1)N[C@@H](C)C(=O)N1C2CCCCC2C[C@H]1C(=O)O (stereo partly drawn) | inactive | inactive | inactive | inactive | inactive | inactive | – | – | – | – | – | – |
| O=C(c1ccc(C#Cc2cccc(F)c2)cn1)N1CC2CC2C1 (stereo not drawn) | inactive | inactive | inactive | inactive | inactive | inactive | – | – | – | – | – | – |
| C[C@H]1CC[C@@]2(OC1)O[C@H]1CC3C4CC=C5C[C@H](O)C[C@@H](O[C@@H]6O[C@@H](C)[C@H](O)[C@@H](O)[C@H]6O[C@@H]6O[C@@H](C)[C@H](O)[C@@H](O)[C@H]6O)[C@]5(C)C4CC[C@]3(C)[C@H]1[C@@H]2C (stereo partly drawn) | inactive | inactive | inactive | inactive | inactive | inactive | – | – | – | – | – | – |

Reference: PubChem BioAssay (NCATS)
